# Reference: PubChem BioAssay AID2078 (The Scripps Research Institute Molecular Screening Center, 2009)
# Calls of active or inactive are those of the source. How the calls were made is not given here.
# Experiment: STAT3 inhibitors, late-stage profile, late-stage follow-up, cell-based, STAT1 panel, qPCR, cytotoxicity (AID 2078)
# Settings: STAT3/STAT1 inhibition panel, cell reporter assay, Quantitative PCR; qPCR mRNA fold change, at 10 µM, stronger effect = lower value
structure (smiles),measurement,value
c1ccc(CC2CCN(c3ncnc4sccc34)CC2)cc1,fold change,0.68
same,outcome,active; probe
